Molecules are shown by their SMILES. Inconclusive results are not listed. Entries that show only a call come without a potency. The source made the active and inactive calls. Calls come from the whole dose curve.
Potency is the fitted concentration of half-maximal effect.

Chain of 5-hydroxytryptamine receptor 2A (Homo sapiens) (P28223 whole entry, looked up): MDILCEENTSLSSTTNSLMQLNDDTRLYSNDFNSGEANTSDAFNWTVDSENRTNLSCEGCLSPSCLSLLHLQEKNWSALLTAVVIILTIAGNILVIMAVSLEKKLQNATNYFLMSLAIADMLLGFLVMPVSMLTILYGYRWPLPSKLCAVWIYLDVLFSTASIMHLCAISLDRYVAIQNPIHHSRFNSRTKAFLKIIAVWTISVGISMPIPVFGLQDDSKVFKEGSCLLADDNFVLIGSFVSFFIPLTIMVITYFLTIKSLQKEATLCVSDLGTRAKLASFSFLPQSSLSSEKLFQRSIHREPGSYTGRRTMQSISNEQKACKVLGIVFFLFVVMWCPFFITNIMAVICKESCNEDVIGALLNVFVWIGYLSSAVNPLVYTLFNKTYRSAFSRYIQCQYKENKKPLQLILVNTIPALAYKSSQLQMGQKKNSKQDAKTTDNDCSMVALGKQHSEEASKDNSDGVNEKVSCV

The experiment has as its target 5-hydroxytryptamine receptor 2A (Homo sapiens) (UniProt P28223). The experiment can be described thus: 5-hydroxytryptamine receptor 2A (HTR2A) small molecule antagonists, cell-based qHTS assay (AID 1963586). Note: nearly all actives have a fitted effect of over 45% in size. The conditions noted are these: HTR2A-CHO cells, DOI-induced calcium flux, fluorescence; series mostly up to 61.5 µM. The text has this: National Center for Advancing Translational Sciences [NCATS]
Division of Preclinical Innovation [DPI]
U.S. Environmental Protection Agency [EPA]
National Institutes of Environmental Health Sciences [NIEHS]
National Toxicology Program [NTP]
U.S. Food and Drug Administration [FDA]
The HTR2A receptor is a subtype of the 5-HT2 receptor that belongs to the serotonin receptor family and is a G protein-coupled receptor (GPCR). The HTR2A-CHO cell line stably expressing human 5-hydroxytryptamine receptor 2A (HTR2A) can be used for screening antagonists of interactions between 5-HT2 and its ligands. The HTR2A-CHO calcium flux assay is a homogeneous fluorescence-based assay for detecting the intracellular calcium level using FDSS kinetic plate reader system.
Tox21 Assay Protocol Summary:
HTR2A-CHO cells were dispensed at 2000 cells/3uL/well in 1536-well black-clear bottom plates using a Multidrop Dispenser. After the assay plates were incubated at a 37 C/5% CO2 incubator for 18 h, 3 uL of Dye Loading Buffer was transferred to the assay plate by a Flying Reagent Dispenser. The assay plates were incubated at 37 C for 1h. For antagonist mode, 23 nL of compounds dissolved in DMSO, positive controls or DMSO only was transferred to the assay plate by a pin tool. After 5 min incubation at room temperature, 1.5 uL of 4-Iodo-2,5-dimethoxy-alpha-methylbenzeneethanamine hydrochloride (DOI) at 4nM was added to each well. The fluorescence intensity in the plates was measured using FDSS 7000EX kinetic plate reader for 3 min at 1 sec intervals.
On to `O=C(Cc1ccccc1)c1ccccc1`, for which the Potency result was “inactive”.

On to `O=P(OCC(Br)CBr)(OCC(Br)CBr)OCC(Br)CBr` (stereo not given), for which the Potency result is “inactive”.

As for `C=CCc1cc(OC)c2c(c1)OCO2`, the Potency result was “inactive”.

Consider `Cc1cccc(N)c1C`, for which the Potency entry is “inactive”.

Turning to `CCCC1CCCCN1` (stereo not given), the Potency result is “inactive”.

Turning to `COP(N)(=O)SC` (stereo not given), the Potency entry is “inactive”.

Regarding `O=[N+]([O-])c1c(Cl)c(Cl)c(Cl)c(Cl)c1Cl`, the Potency result is “inactive”.

On to `Cc1cnc[nH]1`, for which the Potency result was “inactive”.

Regarding `CC(O)CCO` (stereo not given), the Potency entry is “inactive”.

For the compound `Cc1cc(Cl)ccc1OC(C)C(=O)O` (stereo not given), the Potency result was “inactive”.

Consider `Cc1ccc(N)cc1Cl`, for which the Potency entry was “inactive”.

For `CN(N=O)C(N)=O`, the Potency result was “inactive”.

For `O=[N+]([O-])c1cccc2ccccc12`, the Potency result was “inactive”.

Take `CCOC(=O)C1(c2ccccc2)CCN(CCC(C#N)(c2ccccc2)c2ccccc2)CC1`: the Potency is 130 nM (active).

For `CON(C)C(=O)Nc1ccc(Cl)c(Cl)c1`, the Potency result is “inactive”.

`Cc1cccc(C)c1NC(=O)CN1CCCC1=O`: the Potency result was “inactive”.

In the case of `CCOP(=S)(OCC)SCn1c(=O)oc2cc(Cl)ccc21`, the Potency result was “inactive”.

Consider `CNc1cnn(-c2cccc(C(F)(F)F)c2)c(=O)c1Cl`, for which the Potency entry is “inactive”.

For `CCN(CC)CCO`, the Potency entry is “inactive”.

Turning to `Cc1cccc(N)c1`, the Potency result was “inactive”.

With `O=C(Cl)OCCOCCOC(=O)Cl`, the Potency result was “inactive”.

Take `c1ccc2c(c1)CCCC2`: the Potency entry was “inactive”.

As to `O=C(O)CCCOc1ccc(Cl)cc1Cl`, the Potency entry was “inactive”.

As to `CCOC(=S)S`, the Potency entry was “inactive”.

`c1ccc(N2CCNCC2)cc1`: the Potency is 818 nM (active).

Consider `ClC1=C(Cl)[C@]2(Cl)[C@@H]3[C@@H](Cl)[C@@H](Cl)C[C@@H]3[C@@]1(Cl)C2(Cl)Cl`, for which the Potency entry was “inactive”.

As for `CC1C=[C-]C=C1.[C-]#[O+].[C-]#[O+].[C-]#[O+].[Mn]`, the Potency result was “inactive”.

Take `CC(C)N1C(=O)c2ccccc2NS1(=O)=O`: the Potency entry is “inactive”.

For `CNC(=O)Oc1cccc2c1OC(C)(C)C2`, the Potency entry is “inactive”.

Turning to `COC(=O)c1ccccc1CS(=O)(=O)NC(=O)Nc1nc(OC)cc(OC)n1`, the Potency result is “inactive”.

With `COC(C)(C)C`, the Potency result was “inactive”.

Take `Cc1nn(-c2cc(NS(C)(=O)=O)c(Cl)cc2Cl)c(=O)n1C(F)F`: the Potency result was “inactive”.

As for `O=P(O)(O)CN(CP(=O)(O)O)CP(=O)(O)O`, the Potency entry was “inactive”.

For `CC(C)OC(=S)S`, the Potency result is “inactive”.

As to `O=C(O)c1nn(Cc2ccc(Cl)cc2Cl)c2ccccc12`, the Potency result is “inactive”.

Take `Brc1ccc(Br)cc1`: the Potency result is “inactive”.

For `CC(=[OH+])/C=C(/C)[O-].CC(=[OH+])/C=C(\C)[O-].CC(=[OH+])/C=C(\C)[O-].[Al]`, the Potency entry was “inactive”.

Take `CNC(=O)Oc1cccc2ccccc12`: the Potency result was “inactive”.

Turning to `C=CC#N`, the Potency result is “inactive”.

For the compound `Cc1ccc(N=C=O)cc1N=C=O`, the Potency entry was “inactive”.
